From PubChem
Sampled rows, rich in hits. Any-hit rate of the full collection: about 3.2%.
TRb SRC2 PPI: qHTS for Inhibitors of the Interaction of Thyroid Hormone Receptor and Steroid Receptor Coregulator 2; Thyroid hormone receptor beta (Homo sapiens), P10828; TRbeta-SRC2 peptide binding, fluorescence polarization; receptor liganded with 1 µM T3; 280,000 compounds, 0.065% hits; Potency, µM (series often up to 106 µM), usual class: inhibitors; AID 1469, 2008; also: nearly all actives have a fitted effect of over 50% in size
Target sequence (P10828 whole entry, looked up): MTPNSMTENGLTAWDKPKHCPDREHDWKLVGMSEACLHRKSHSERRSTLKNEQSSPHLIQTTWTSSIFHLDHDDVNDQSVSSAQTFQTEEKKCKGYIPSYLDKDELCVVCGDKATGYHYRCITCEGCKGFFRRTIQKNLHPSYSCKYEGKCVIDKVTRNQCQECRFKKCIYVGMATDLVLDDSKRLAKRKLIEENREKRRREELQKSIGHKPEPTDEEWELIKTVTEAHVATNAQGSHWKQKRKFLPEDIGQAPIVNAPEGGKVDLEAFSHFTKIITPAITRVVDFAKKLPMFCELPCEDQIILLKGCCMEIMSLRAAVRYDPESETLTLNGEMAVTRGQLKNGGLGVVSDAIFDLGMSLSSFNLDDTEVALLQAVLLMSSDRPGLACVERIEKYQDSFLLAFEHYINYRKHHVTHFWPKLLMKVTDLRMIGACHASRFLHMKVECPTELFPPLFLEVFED
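Fluorescence polarization of 20 nM Texas Red SRC2 peptide (20-aa NR interaction domain) bound to 0.6 uM human TRb ligand-binding domain, with 1 uM T3, after 5 hr at ambient temperature; inhibition seen as decreased polarization.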
RGS12 GoLoco inh: qHTS Assay for Inhibitors of RGS12 GoLoco Motif Activity (Red Fluorophore). Guanine nucleotide-binding protein G(i) subunit alpha-1 (Homo sapiens), P63096. Gai1:RGS12 GoLoco peptide FP, rhodamine, 10 min. Potency, µM (doses to about 61.6 µM), actives largely listed as inhibitors. 230,000 compounds, 0.44% hits. AID 880, 2007; active = well fitted inhibition curve with a large enough effect, not every such curve was filed as active; inactive = no such curve, though single readings can be large or run the other way; also: nearly all actives have a fitted effect of over 30% in size
Tau fibril FP: qHTS for Inhibitors of Tau Fibril Formation, Fluorescence Polarization; Microtubule-associated protein tau (Homo sapiens), P10636; K18 P301L tau heparin fibrillization, Alexa594 FP, 6 h; Potency, µM (doses to about 57.7 µM), actives largely listed as inhibitors; 280,000 compounds, 0.39% hits; also: nearly all actives have a fitted effect of over 55% in size
Target sequence (P10636 561-689 P618L limits assumed): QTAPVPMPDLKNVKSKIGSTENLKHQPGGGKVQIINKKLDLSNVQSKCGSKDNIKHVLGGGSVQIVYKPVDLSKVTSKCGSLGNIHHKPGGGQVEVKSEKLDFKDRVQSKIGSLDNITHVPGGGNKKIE
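Compound effects on tau fibrillization are measured by Alexa 594 fluorescence polarization (ex 555, em 632 nm). K18 P301L tau is used at 15 uM with 0.24 uM labeled tracer, and 20 uM heparin induces aggregation over 6 hr at 37 C.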
Tau fluor cs: Counterscreen qHTS for Inhibitors of Tau Fibril Formation, Fluorescence Polarization. tau K18 P301L Alexa594 fluorescence, heparin fibrillization. Potency, µM (highest dose often 57.7 µM). 280,000 compounds, 0.93% hits. AID 1463, 2008; also: nearly all actives have a fitted effect of over 55% in size
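Human tau K18 P301L (15 uM unlabeled, 0.24 uM Alexa 594-labeled) in 100 mM sodium acetate pH 7 with 20 uM heparin, 6 hr at 37 C. ThT 30 uM added, 1 hr ambient; Alexa 594 FP and total fluorescence read at 555/632 nm.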
Tau ThT inhib: qHTS for Inhibitors of Tau Fibril Formation, Thioflavin T Binding. Microtubule-associated protein tau (Homo sapiens), P10636. recombinant tau K18 P301L, heparin-induced fibrillization, ThT fluorescence. Potency, µM (series often up to 57.4 µM), hits mostly inhibitors. 270,000 compounds, 2.1% hits. AID 1460, 2008; also: nearly all actives have a fitted effect of over 55% in size
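Fibril formation assay: tau K18 P301L at 15 uM with trace Alexa 594 label, heparin inducer 20 uM, pH 7 sodium acetate buffer, 37 C for 6 hr; endpoint ThT signal.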
TexasRed fluor: Total Fluorescence Counterscreen for Inhibitors of the Interaction of Thyroid Hormone Receptor and Steroid Receptor Coregulator 2; Potency, µM (doses to about 106 µM); 280,000 compounds, 0.29% hits; TRb/SRC2 Texas Red total fluorescence interference; AID 1479, 2009; active = well fitted curve in either direction with a large enough effect; inconclusive = small, poorly fitted or top-dose-only effect
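Human TRb ligand-binding domain at 0.6 uM with 20 nM Texas Red SRC2 peptide in Tris buffer containing 1 uM T3 and 5% DMSO, incubated with compound 5 h at ambient temperature. Total fluorescence (555/632 nm) calculated as parallel + 2 × perpendicular.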
Numbers stand for hits; [ ] = dose if it differs, or a comment. Unless noted, calls follow the shape of the dose curve; as a rule, active = well fitted curve in the direction sought with a large enough effect; inconclusive = small, poorly fitted or top-dose-only effect, or another doubt; inactive = no such curve, though single readings can be large; an effect the other way counts as inactive or inconclusive.

Cc1cccc(OCCNc2cc(N3CCN(C)CC3)ccc2[N+](=O)[O-])c1 was read as TRb SRC2 PPI inactive, RGS12 GoLoco inh inactive, Tau fibril FP inactive, Tau fluor cs inconclusive, Tau ThT inhib inconclusive and TexasRed fluor inactive.
`COc1cc(-n2nc(C)c3c2OC(N)=C(C#N)C3c2ccccc2)c(Cl)c(Br)c1O` (stereo not drawn) gave TRb SRC2 PPI inactive, RGS12 GoLoco inh inactive, Tau fibril FP inactive, Tau fluor cs inconclusive, Tau ThT inhib 3.55µM and TexasRed fluor inactive.
`CC1(C)CC(N2CCOCC2)=CC(=[N+]2CCOCC2)C1` gave TRb SRC2 PPI inactive, RGS12 GoLoco inh inactive, Tau fibril FP inactive, Tau fluor cs inactive, Tau ThT inhib inactive and TexasRed fluor inactive.
Screening Cc1ccsc1C=C1C(=O)c2ccccc2C1=O returned TRb SRC2 PPI inactive, RGS12 GoLoco inh inactive, Tau fibril FP inactive, Tau fluor cs inconclusive, Tau ThT inhib 14µM and TexasRed fluor inactive.
O=C1/C(=C\c2ccc(O)c(O)c2)Oc2c1ccc(O[C@@H]1O[C@H](CO)[C@@H](O)[C@H](O)[C@H]1O)c2O was read as TRb SRC2 PPI inactive and TexasRed fluor inactive.
`C=CCSc1nc2ccccc2n1C(=O)/C=C/c1cc(OC)c(OC)c(OC)c1` gave TRb SRC2 PPI inactive, RGS12 GoLoco inh inactive, Tau fibril FP 22µM, Tau fluor cs inactive, Tau ThT inhib 25µM and TexasRed fluor inactive.
Screening COc1cccc(C(=O)/C=C/c2ccc(N3CCCCC3)c([N+](=O)[O-])c2)c1 returned TRb SRC2 PPI inactive, RGS12 GoLoco inh inactive, Tau fibril FP inactive, Tau fluor cs inconclusive, Tau ThT inhib 7.9µM and TexasRed fluor inactive.
For CCCCCCCCCCCCCCOS(=O)(=O)O the results were TRb SRC2 PPI inactive and TexasRed fluor inactive.
`CCc1ccc(NC(=O)CC2C(=O)N(c3cccc(C)c3)C(=O)N2Cc2cccs2)cc1` (stereo not drawn) gave TRb SRC2 PPI inactive, Tau fibril FP inactive, Tau fluor cs inactive, Tau ThT inhib inactive and TexasRed fluor inactive.
For O=C(O)c1ccncc1.O=C(O)c1ccncc1.[Cl][Pt]([Cl])([Cl])[Cl] the results were RGS12 GoLoco inh inactive[14.2 µM].
Screening COc1ccc(C(=O)c2cn(Cc3ccccc3F)c3ccc(F)cc3c2=O)cc1 returned TRb SRC2 PPI inactive, Tau fibril FP inactive, Tau fluor cs inactive, Tau ThT inhib inactive and TexasRed fluor inactive.
`CCN1/C(=C/c2ccc3cc(C)cc(C)c3[n+]2CC)Sc2cc(C)ccc21` gave TRb SRC2 PPI inactive, RGS12 GoLoco inh inactive, Tau fibril FP inconclusive, Tau fluor cs inconclusive, Tau ThT inhib 4.47µM and TexasRed fluor inactive.
O=C(Nc1cc(Cl)cc(Cl)c1)c1ccc(F)c(S(=O)(=O)NC2CCCCC2)c1 was read as TRb SRC2 PPI inactive, Tau fibril FP 7.08µM, Tau fluor cs inconclusive, Tau ThT inhib inactive and TexasRed fluor inactive.
For CC1=NN2C(=N)/C(=C\c3ccc(SCc4ccccc4)o3)C(=O)N=C2S1 the results were TRb SRC2 PPI inactive, RGS12 GoLoco inh inactive, Tau fibril FP inactive, Tau fluor cs inactive, Tau ThT inhib inconclusive and TexasRed fluor inactive.
`COc1ccc(NC(=O)Cn2nnc(-c3ccccc3NS(=O)(=O)c3ccccc3)n2)cc1` gave TRb SRC2 PPI inactive, RGS12 GoLoco inh inactive, Tau fibril FP 16µM, Tau fluor cs inconclusive, Tau ThT inhib inactive and TexasRed fluor inactive.
`Cc1ccc(C(C[N+](=O)[O-])c2c(-c3ccccc3O)[nH][nH]c2=O)cc1` (stereo not drawn) gave TRb SRC2 PPI inactive, RGS12 GoLoco inh inactive, Tau fibril FP inconclusive, Tau fluor cs inactive, Tau ThT inhib 17.8µM and TexasRed fluor inactive.
For COc1ccc(-c2ccc(C(c3c(C)[nH][nH]c3=O)c3c(C)[nH][nH]c3=O)o2)c([N+](=O)[O-])c1 the results were TRb SRC2 PPI inconclusive, RGS12 GoLoco inh inactive, Tau fibril FP inconclusive, Tau fluor cs inactive, Tau ThT inhib 7.9µM and TexasRed fluor inactive.
For O=C(Nc1ccc(F)cc1)Nc1ccccc1N1CCCCC1 the results were TRb SRC2 PPI inactive, RGS12 GoLoco inh inactive, Tau fibril FP inactive, Tau fluor cs inactive, Tau ThT inhib inactive and TexasRed fluor inactive.
For CC(=Nc1ccccc1O)c1sc2ccccc2c1O the results were TRb SRC2 PPI inactive, RGS12 GoLoco inh inactive, Tau fibril FP inactive, Tau fluor cs 28µM[quencher], Tau ThT inhib 5µM and TexasRed fluor inactive.
Screening COc1cc(NS(=O)(=O)c2cc(Br)cc3c2N(C(C)=O)C(C)C3)cc(OC)c1 (stereo not drawn) returned TRb SRC2 PPI inactive, Tau fibril FP inactive, Tau fluor cs inactive, Tau ThT inhib inactive and TexasRed fluor inactive.
CCc1nn(CC(=O)Nc2ccc(C)cc2C)c(=O)c2cc3sccc3n12 was read as TRb SRC2 PPI inactive, Tau fibril FP inactive, Tau fluor cs inactive, Tau ThT inhib inactive and TexasRed fluor inactive.
Screening CCN(CC)S(=O)(=O)c1ccc(N/N=C/c2ccccc2OCC(=O)O)c([N+](=O)[O-])c1 returned TRb SRC2 PPI inactive, RGS12 GoLoco inh inactive, Tau fibril FP inactive, Tau fluor cs inactive, Tau ThT inhib inconclusive and TexasRed fluor inactive.
For CCOC(=O)c1ccc(-n2c(CCC(=O)O)ccc2-c2ccccc2)cc1O the results were TRb SRC2 PPI inactive, Tau fibril FP inactive, Tau fluor cs inactive, Tau ThT inhib inconclusive and TexasRed fluor inactive.
Screening COc1ccc(CCNC(=O)Cn2c(=O)c3cccn3c3ccc(F)cc32)c(OC)c1 returned TRb SRC2 PPI inactive, Tau fibril FP inactive, Tau fluor cs inactive, Tau ThT inhib inconclusive and TexasRed fluor inactive.
Screening Cc1cc2ccccc2n1CCNC(=O)c1ccc(S(=O)(=O)N2CCCCC2)cc1 returned TRb SRC2 PPI inactive, RGS12 GoLoco inh inactive, Tau fibril FP inactive, Tau fluor cs inactive, Tau ThT inhib inactive and TexasRed fluor 45µM[fluorescent].
Screening O=C(/C=C/c1ccc(I)cc1)c1ccc(B(O)O)cc1 returned TRb SRC2 PPI inactive and TexasRed fluor inactive.
For O=C1C(c2c(O)[nH]c3ccccc23)=Nc2ccccc21 the results were TRb SRC2 PPI inactive, RGS12 GoLoco inh inactive, Tau fibril FP inactive, Tau fluor cs inconclusive, Tau ThT inhib inconclusive and TexasRed fluor inactive.
CCCCCCc1ccc(-c2ncc(N)cn2)cc1 was read as TRb SRC2 PPI inactive, RGS12 GoLoco inh inactive, Tau fibril FP inactive, Tau fluor cs 14.1µM[quencher], Tau ThT inhib inactive and TexasRed fluor inactive.
CC(C)=CCc1c(O)cc(O)c2c1O[C@H](c1ccccc1)CC2=O was read as TRb SRC2 PPI inactive, RGS12 GoLoco inh inactive, Tau fibril FP inactive, Tau fluor cs inactive, Tau ThT inhib inactive and TexasRed fluor inactive.
